# “And” between values parts separate entries of the source, which are not always exact repeats. Equal values may be shown once. In all, about 340,000 compounds went through this assay and about 12,000 (3.5%) were called active. Another 18% or so got no clear call; they are omitted. What follows is part of a selection rich in actives, with near analogues and random picks from the rest. A number with no mark means an inactive call. Calls follow the shape of the dose curve; as a rule, active = well fitted inhibition curve with a large enough effect; inconclusive = small, poorly fitted or top-dose-only effect, or another doubt; inactive = no such curve, though single readings can be large or run the other way.
# Experiment: qHTS Assay for Inhibitors of Hepatitis C Virus (HCV)
# Settings: Huh7.5.1 HCVcc-Cre infection, luciferase reporter, 44 h; series mostly up to 41.8 µM; activity change, negative = inhibition: at the top concentration
# In short: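 Cells seeded at 1,000/well and cultured 4 h, then compounds added followed by HCVcc-Cre virus (~0.5 moi). After 44 h further culture, luciferase substrate was added, plates held 15 min at room temperature, and luminescence read for 15 sec.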
# % is scaled to controls: 0 for no effect and ±100 for the full control effect; potency is read from the fitted curve at half-maximal effect.
Structure (SMILES),"activity change, negative = inhibition [%]",Potency
Cc1nnc(NC(=O)C(c2ccccc2)c2ccccc2)s1,-1.93,
CC(C)(C)OC(=O)C[C@@H]1C/C=C\C[C@@H](CC(=O)NCCO)C(=O)N[C@H](Cc2c[nH]c3ccccc23)COC1=O,12.1,
COc1ccc(C(=O)Nc2nc(-c3ccc(S(=O)(=O)N4CCOCC4)cc3)cs2)cc1,,35.5 µM (active)
O=C(NN=Cc1ccccc1O)NN=Cc1ccccc1O,,5.01 µM (active)
CC(Sc1ccccc1F)C(=O)Nc1cccc(S(=O)(=O)N2CCOCC2)c1 (stereo not drawn),-2.13,
CCOc1cc(NC(=O)c2ccco2)c(OCC)cc1NC(=O)COc1ccccc1,-15.5,
Cc1cc(C)n2nc(C(=O)OCC(=O)N(CCC#N)c3ccc(F)cc3)nc2n1,24.9,
Cc1ccccc1NC(=O)Cc1nc(COC(=O)c2cccnc2Cl)cs1,-13.6,
O=C(COC(=O)c1n[nH]c2ccccc12)Nc1ccccc1Br,-0.82,
CC(C(=O)Nc1ccc(S(=O)(=O)N2CCCC2)cc1)N(C)Cc1ccc(F)cc1 (stereo not drawn),-4.33,
COc1ccc(C(=O)OCC(=O)Nc2ccc3[nH]c(=O)[nH]c3c2)c(OC)c1OC,-8.43,
Cc1cc(C)cc(NC(=O)C2CCCN(S(=O)(=O)c3ccc4[nH]c(=O)ccc4c3)C2)c1 (stereo not drawn),-21.5,
CNc1nc(=O)n(C2CCCO2)cc1C (stereo not drawn),29.5,
CCc1cccc(NC(=O)C2CCCN(S(=O)(=O)c3ccc4[nH]c(=O)ccc4c3)C2)c1 (stereo not drawn),-6.12,
CCOc1ccc2[nH]c(C(=O)N/N=C/c3cccc(OC)c3OC)cc2c1,,12.6 µM (active)
Oc1ccc(CN2CCN(c3ncccn3)CC2)cc1,7.41,
O=c1oc(-c2ccco2)nc2sc3c(c12)CCCCC3,0.369,
COc1ccccc1N(CC(=O)N/N=C(\C)c1ccccc1O)S(=O)(=O)c1ccc(C)cc1,,10 µM (active)
CC(CC(=O)Nc1cc(C(F)(F)F)ccc1Cl)c1ccccc1 (stereo not drawn),-7.71,
O=C(c1ccc2c(c1)N(Cc1ccc(F)cc1)C(=O)c1ccccc1S2(=O)=O)N1CCN(c2ccccn2)CC1,,25.1 µM (active)
CC1(C)Cc2ccccc2/C(=C/C(=O)c2ccccc2)N1,,14.1 µM (active)

Structure (SMILES),"activity change, negative = inhibition [%]",Potency
CC(C)CC(N=C1NC(C)(C)Cc2ccccc21)C(=O)O (stereo not drawn),11,
CC(=O)Nc1ccc(NC(=O)COC(=O)c2ccccc2C(=O)c2ccccc2)cc1,5.01,
Brc1ccccc1CN1CCC(Cc2ccccc2)CC1,13.6,
CC(NC(=O)COC(=O)Cn1cc(C(F)(F)F)ccc1=O)c1ccccc1 (stereo not drawn),15.9,
O=C(COC(=O)c1c2c(nc3ccccc13)/C(=C\c1cccs1)CCC2)Nc1ccccc1Cl,,4.47 µM (active) and 2.51 µM (active)
CN(c1cccc(NC(=O)Nc2ccc(Cl)cc2)c1)S(C)(=O)=O,,10 µM (active)
Cc1ccccc1OCC(O)CN1CCN(c2ccccn2)CC1 (stereo not drawn),1.82,
CC(=O)CC(CC(=O)NC1CCCCC1)c1ccccc1 (stereo not drawn),4.7,
OCC1(CO)CC2(C1)CC(CO)(CO)C2,3.43,
COc1ccc(C(=O)CN2C(=O)NC3(CCc4ccccc43)C2=O)c(OC)c1 (stereo not drawn),4.95,
O=C(O)c1ccc(S(=O)(=O)N2CCC(Cc3ccccc3)CC2)cc1,17,
CCOc1cc(C(=O)N(Cc2ccccc2)c2ccc(C)cc2)ccc1OCC(=O)N1CCOCC1,-5.74,
CCc1ccc(C(=O)C(C)OC(=O)CN2C(=O)NC3(CCCC3)C2=O)cc1 (stereo not drawn),11.3,
COc1ccc([C@H]2CC(=O)C=C(/C=C/c3ccccc3)C2)cc1,1.94,
O=C(CNS(=O)(=O)c1ccc2c(c1)OCCCO2)N1CCN(c2ccc(F)cc2)CC1,-5.91,
CCOc1ccc(NC(=O)Nc2cc(C)ccc2OC)cc1,,11.2 µM (active)
Cc1ccc(S(=O)(=O)c2ccc(Oc3ccccc3)cc2)cc1,-27.1,
CNC(=O)c1cc2c(ccc3ccccc32)oc1=N,3.09,
COc1ccc(-c2nnc(-c3ccc4ccccc4c3)o2)cc1,7.69,
CC(=O)N1c2ccc(S(=O)(=O)N3CCCC(C(=O)Nc4cccc(Cl)c4)C3)cc2CC1C (stereo not drawn),,5.62 µM (active)
O=C1C2C3C=CC(C3)C2C(=O)N1c1ncc([N+](=O)[O-])s1 (stereo not drawn),0.319,

Structure (SMILES),"activity change, negative = inhibition [%]",Potency
N#Cc1cccc(NC(=O)COC(=O)c2ccccc2C(=O)c2ccc(Cl)c([N+](=O)[O-])c2)c1,,10 µM (active)
O=C1C=C(c2cccc(Cl)c2)C[C@@H](c2ccc(F)cc2)C1,-5.95,
Cc1c(CN2CC[C@@H](N3CCN(c4ccccn4)CC3)[C@H](O)C2)[nH]c2ccc(F)cc12,-28.5,
O=C(COC(=O)c1cccs1)Nc1ccccc1Cl,7.58,
O=C(NCc1ccccc1)C1=C[C@@H](c2ccccc2)C[C@@H](OCCCCO)O1,6.06,
COc1ccc(S(=O)(=O)N2CCCC2CNC(=O)C(=O)NC2CC2)cc1 (stereo not drawn),21.9,
Cc1ccc(S(=O)(=O)N(C)C)cc1NC(=O)C1Cc2ccccc2CN1C(=O)c1ccco1 (stereo not drawn),6.19,
CN(CC(=O)Nc1ccc(C(N)=O)cc1)S(=O)(=O)c1ccc2c(c1)OCCO2,-10.4,
CCc1ccc(C(=O)NNC(=O)C2CCN(c3ncnc4sc(C)c(C)c34)CC2)cc1,,12.6 µM (active)
O=C(N/N=C/c1c[nH]c2ccccc12)c1ccccc1O,7.77,
O=C(CSCC(=O)Nc1cccc([N+](=O)[O-])c1)Nc1ccccc1,,inactive
COc1ccc(S(=O)(=O)N2CCN(CC(=O)NCC3(N4CCOCC4)CCCCC3)CC2)cc1,17.9,
CCOC(=O)C1CCN(C(=O)CSc2cc(=O)n(C)c3ccccc23)CC1,9.61,
COc1cc2ccccc2cc1C(=O)N1CCOCC1,-2.47,
CCOC(=O)c1c(NC(=O)CSc2cn(CC)c3ccccc23)sc2c1CCC2,5.24,
CC1(C)C=Cc2c(ccc3c2OC[C@@H](c2ccc(O)cc2O)C3)O1,-7.33,
CCOc1ccc2ccccc2c1/C=N/NC(=O)c1c(C)cc(C)[nH]c1=O,-20.3,
Cc1ccnc(SCCn2c(Br)nc3c2c(=O)[nH]c(=O)n3C)n1,-9.01,
O=C(NCCN1C(=O)S/C(=C\c2cccnc2)C1=O)c1cccc(OC(F)F)c1,1.89,
CC(C)CC1NC(=O)c2cc(Cl)ccc2-n2c1nc1ccccc1c2=O (stereo not drawn),11.4,
CC(=O)c1c(C)[nH]c(C(=O)OCC(=O)NCCC(C)C)c1C,,11.2 µM (active)

# Reference: PubChem BioAssay AID651820 (National Center for Advancing Translational Sciences (NCATS), 2012)
